VACV mCherry inh = inhibitors of vaccinia virus infection (mCherry reporter signal). AID 720579. Potency, µM (doses to about 36.5 µM), without a hit: top-dose activity change, negative = inhibition, usual class: inhibitors. Vaccinia virus mCherry reporter infection, fluorescence. hit rate 0.63% among 310,000; calls by dose curve; tested in A549 cells; also: nearly all actives have a fitted effect of over 35% in size
AmpC detergent = inhibitors of E. coli AmpC beta-lactamase with detergent | AmpC hydrolysis of nitrocefin, absorbance 480 nm, 0.01% Triton | Potency, µM (series often up to 114 µM), inactives show top-dose activity change, negative = inhibition, hits mostly inhibitors | hit rate 0.041% among 370,000 | AID 485294;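 also: 0% = no-compound wells and -100% = no-enzyme wells; nearly all actives have a fitted effect of over 25% in size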
Target sequence (P00811 whole entry, looked up): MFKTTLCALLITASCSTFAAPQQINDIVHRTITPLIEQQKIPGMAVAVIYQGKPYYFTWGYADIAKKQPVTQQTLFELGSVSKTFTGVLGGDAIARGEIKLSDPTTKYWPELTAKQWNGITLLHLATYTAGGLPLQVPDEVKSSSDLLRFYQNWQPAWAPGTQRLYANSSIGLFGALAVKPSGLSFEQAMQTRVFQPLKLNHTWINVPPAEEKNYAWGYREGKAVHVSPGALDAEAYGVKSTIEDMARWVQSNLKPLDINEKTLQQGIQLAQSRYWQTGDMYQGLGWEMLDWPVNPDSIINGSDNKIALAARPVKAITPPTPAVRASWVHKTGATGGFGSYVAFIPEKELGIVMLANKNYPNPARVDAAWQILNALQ
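20 mM phosphate pH 7.0 + 0.01% (detergent screen) or 0.0001% Triton X-100; 5.3 nM AmpC reagent; cpd preinc 15 min RT; nitrocefin (800 uM stock) to start; A480 q20 s × 4 min; Activity was normalised to no-enzyme and no-compound control wells.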
AmpC no deterg = inhibitors of E. coli AmpC beta-lactamase without detergent; AmpC nitrocefin hydrolysis, absorbance 480 nm, 0.0001% Triton; Potency, µM (top dose mostly 57.1 µM), for inactives: at the highest dose activity change, negative = inhibition, most hits filed as inhibitors; hit rate 0.52% among 330,000;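 also: plate controls were no compound for no effect and no enzyme for full effect; nearly all actives have a fitted effect of over 20% in size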
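20 mM phosphate pH 7.0 + 0.01% (detergent screen) or 0.0001% Triton X-100; 5.3 nM AmpC reagent; cpd preinc 15 min RT; nitrocefin (800 uM stock) to start; A480 q20 s × 4 min; Activity was normalised to no-enzyme and no-compound control wells.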
VACV Venus inh = vaccinia inhibition (Venus reporter); Potency, µM (series often up to 36.5 µM), for the others: at the top dose activity change, negative = inhibition, hits mostly inhibitors; hit rate 0.46% among 330,000; Vaccinia virus Venus reporter expression, fluorescence; calls by dose curve; tested in A549 cells; also: nearly all actives have a fitted effect of over 30% in size
Starred values were filed as active, the others as inactive; i = inactive; u = inconclusive; x = no result shown; [ ] = remark or other dose. Most compounds without a hit are left out; they make up all but 1.1% or so of the library. Unless noted, calls follow the shape of the dose curve; as a rule, active = well fitted curve in the direction sought with a large enough effect; inconclusive = small, poorly fitted or top-dose-only effect, or another doubt; inactive = no such curve, though single readings can be large; an effect the other way counts as inactive or inconclusive. Unless noted, % is scaled to controls: 0 for no effect and ±100 for the full control effect; potency is read from the fitted curve at half-maximal effect.

SMILES	VACV mCherry inh	AmpC detergent	AmpC no deterg	VACV Venus inh
CCOc1cc(Br)cc(/C=N/NC(=O)c2cccnc2)c1O	7.1µM*	-9%	-1%	u
COc1cc(=O)n2c(c1C(=O)N(C)Cc1nonc1C)CCN(Cc1ccsc1)CC2	-17%	x	x	5%
O=C(CCN1C(=O)/C(=C/c2cccs2)SC1=S)Nc1ccc(C(=O)O)c(O)c1	x	-4%	1.3µM*	x
Cn1nc(-c2ccccc2)nc2c(=O)n(C)c(=O)nc1-2	1µM*	x	x	1µM*
C=C1C(=O)O[C@@H]2C[C@@H](C)[C@@H]3C=CC(=O)[C@@]3(C)[C@@H](OC(=O)CC(=O)O[C@H]3[C@@H]4C(=C)C(=O)O[C@@H]4C[C@@H](C)[C@@H]4C=CC(=O)[C@]43C)[C@H]12	u	0%	127%	2.5µM*
CCn1c(-c2ccccc2F)nc2cc(C(=O)NC(c3ccccn3)C(F)(F)F)cc(NC(C)=O)c21 (stereo not drawn)	-11%	x	x	-6%
Cc1ccc2[nH]c(C(=O)N3CCc4c(cnc(C)c4CNC(=O)c4ccccc4F)C3)cc2c1	1%	x	x	11%
O=C(CSCc1ccc(Cl)cc1)Nc1ccc2c(c1)OCCO2	x	-3%	11µM*	x
Cn1nc(C(=O)NCCN2Cc3ccccc3OC(c3ccsc3)C2)c2ccccc2c1=O (stereo not drawn)	-8%	x	x	-3%
O=[N+]([O-])c1cccc(N/N=C/c2cc([N+](=O)[O-])ccc2O)c1	-22%	-1%	-56%	-24%
O=C(/C=C/c1ccc(O)c(O)c1)c1ccc(S(=O)(=O)N2CCCCCC2)cc1	-19%	u	25µM*	-12%
CC(C)(C)C(=O)/C=c1\[nH]c(=O)/c(=C\c2ccc(F)cc2)s1	x	-7%	-29%	11µM*
Nc1c2c(nc3sc4c(c13)CCCC4)CCCCC2	x	-1%	4µM*	-19%
CC(=O)CC(c1ccccc1)c1c(O)c2ccccc2oc1=O (stereo not drawn)	-14%	u	-2%	-15%
NC(=O)c1c(Br)n(C2OC(CO)C(O)C2O)c2ncnc(N)c12 (stereo not drawn)	11µM*	x	x	u
O=C(c1ccc(F)c(F)c1)N1CCOc2ccc(CN3CCN(Cc4ccccn4)CC3)cc2C1	-4%	x	x	-12%
Cc1cc(=O)oc2cc(OCC(=O)N/N=C/c3ccccc3O)ccc12	u	-17%	205%	-11%
C=CCC[C@H](Cc1ccc(F)cc1)C(=O)OC[C@H](Cc1c[nH]c2ccccc12)NC(=O)[C@@H](CC=C)CC(=O)N(CCO)Cc1ccccc1	u	x	25%	11µM*
O=[N+]([O-])c1cc(O)c2ncccc2c1	1µM*	-4%	-21%	1µM*
O=C(Nc1ccc(Nc2ccccc2)cc1)c1ccc(Cl)c([N+](=O)[O-])c1	x	u	-39%	x
CC1NC2(C(=O)N(Cc3ccccc3)c3ccccc32)C2C(=O)N(c3ccccc3)C(=O)C12 (stereo not drawn)	i	u	11µM*	-8%
CC(C)[C@@H]1Cc2[nH]c(=S)[nH]c(=O)c2[C@H](C)O1	38%	x	x	0%
COc1ccc2sc(N(CCCN(C)C)C(=O)c3ccc(S(=O)(=O)N4CCCC4)cc3)nc2c1	-10%	u	121%	-24%
CCOc1cc2c(C#N)c(N3CCOCC3)nc(N)c2c(N)n1	x	-14%	-28%	u
O=C(Nc1ccccc1SC(=O)c1ccccc1)c1ccccc1	-6%	x	x	-11%
SMILES	VACV mCherry inh	AmpC detergent	AmpC no deterg	VACV Venus inh
C[C@H]1CC[C@@H]2[C@@H](C)[C@H]3[C@H](C[C@H]4[C@@H]5CC=C6C[C@@H](O[C@@H]7O[C@H](CO)[C@H](O)[C@H](O[C@@H]8O[C@H](CO)[C@@H](O)[C@H](O)[C@H]8O)[C@H]7O[C@@H]7O[C@@H](C)[C@H](O)[C@@H](O)[C@H]7O)CC[C@]6(C)[C@H]5CC[C@]34C)N2C1	u	-7%	221%	u
C[C@H]1CN=C(N(C)C)N1CC1CCCC1	i	-12%	-22%	-9%
Cc1ccc(C)c(C(=O)CN2C(=O)c3ccccc3C2=O)c1	-22%	-7%	-2%	-3%
C=CCn1c(=NC(=O)C2CCCCC2)sc2cc(NC(C)=O)ccc21	-11%	u	4µM*	-10%
Cc1cccc(NC(=O)C2C3CCC4C(CCC32)C4(Cl)Cl)c1 (stereo not drawn)	12%	-1%	32µM*	-11%
CCOc1ccc(NC(=O)c2cc3c(C)nc4ccccc4c3o2)cc1	i	u	5µM*	-19%
O=C(c1cccnc1)C1CCCN(Cc2ccc3c(c2)CN(C(=O)c2cccc(Cl)c2)CCO3)C1 (stereo not drawn)	-14%	x	x	-16%
COc1ccc(C(C)N(C)Cc2nc(N3CCN(C(=O)c4ccco4)CC3)c3ccccc3n2)cc1 (stereo not drawn)	2%	x	x	0%
CC1CC(C)C(=O)C(C(CC2CC(=O)NC(=O)C2)OC(=O)CC(=O)c2ccccc2)C1 (stereo not drawn)	4µM*	x	x	1.8µM*
CC(C)CCNC(=O)c1cccc(Nc2nc3ccccc3n3nnnc23)c1	u	13%	x	u
C[C@H]1CN([C@@H](C)CO)C(=O)Cc2cc(NC(=O)CCC(F)(F)F)ccc2O[C@H]1CN(C)Cc1ccc(-c2ccccc2)cc1	11µM*	x	211%	u
C/C(=N/NC(=O)c1ccc2c(c1)OCO2)c1ccc(NC(=O)c2ccc(F)cc2)cc1	-16%	-12%	-20%	-3%
COc1cc(=O)n2c(c1C(=O)N(C)Cc1nonc1C)CCN(Cc1ccc(F)cc1)CC2	-14%	x	x	-8%
COC(=O)C1=C(C(=O)OC)SC2(S1)C(C(=O)OC)=C(C(=O)OC)SC1=C2c2cc(C)cc(C)c2NC1(C)C	-9%	1%	x	-1%
COc1ccc(C(=O)N=c2sc3c(C)ccc(OC)c3n2C)cc1	i	u	1.1µM*	-10%
O=C1S/C(=C\C=C\c2ccco2)C(=O)N1c1ccc(O)cc1	i	-3%	32µM*	-14%
CCOc1ccc(/C=N/NC(=O)c2c(C)n(C)c3ccc(OC)cc23)cc1	-22%	-3%	32µM*	-20%
C[n+]1ccnc2ccccc21	7.9µM*	x	x	2.2µM*
CCCCc1ccc(Nc2ncnc3nc[nH]c23)cc1	10µM*	u	-15%	-29%
CCOc1ccc(S(=O)(=O)Nc2cc(Sc3ncn[nH]3)c3oc(=O)sc3c2)cc1	x	-7%	5.6µM*	x
CN(C)c1nc(-c2ccccn2)nnc1-c1ccccc1	8.9µM*	-2%	-12%	u
Cc1ccc(C(=O)C[n+]2cccc3ccccc32)cc1	-6%	0%	0.16µM*	5%
COc1ccc(OC)c(CN2CCCC(c3nc(C)ncc3-c3ccc(F)cc3)C2)c1 (stereo not drawn)	-11%	x	x	-8%
Cc1cccc(OCC(=O)Nc2cc(-c3nc4cc(Cl)ccc4o3)ccc2C)c1	-13%	x	x	u
Cc1sc2nc(COC(=O)c3ccc(O)cc3)[nH]c(=O)c2c1C	-10%	3%	14µM*	-12%
CSc1nc(C(=O)N2CCOc3ccc(CN4CCN(Cc5ccccn5)CC4)cc3C2)cs1	-11%	x	x	1%
NC1=NC[C@H](Cc2ccc(O)cc2)N1CCCCC1CCCCC1	8.9µM*	-1%	21%	u
COc1ccc(NC(=O)CSc2ccc(-c3ccccn3)nn2)cc1OC	-8%	-3%	-15%	-3%
COc1cccc(-n2c(SC)nnc2C2CCN(CCC(C)c3ccc(C)o3)CC2)c1 (stereo not drawn)	-16%	x	x	-5%
CC(/C=C/c1ccccc1)=N\NC(N)=S	4µM*	-2%	-15%	u

Screening data from PubChem BioAssay.
